High-throughput results deposited in PubChem BioAssay by Sanford-Burnham Center for Chemical Genomics.
PABP FP inh: blocks human PABP binding to poly(A) RNA. P11940. fluorescence polarization. calls only at 35 µM. 290,000 compounds, 1% hits. AID 2014;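 also: calls also rest on retests at 20 µM and on dose response follow-up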
Target sequence (P11940 whole entry, looked up): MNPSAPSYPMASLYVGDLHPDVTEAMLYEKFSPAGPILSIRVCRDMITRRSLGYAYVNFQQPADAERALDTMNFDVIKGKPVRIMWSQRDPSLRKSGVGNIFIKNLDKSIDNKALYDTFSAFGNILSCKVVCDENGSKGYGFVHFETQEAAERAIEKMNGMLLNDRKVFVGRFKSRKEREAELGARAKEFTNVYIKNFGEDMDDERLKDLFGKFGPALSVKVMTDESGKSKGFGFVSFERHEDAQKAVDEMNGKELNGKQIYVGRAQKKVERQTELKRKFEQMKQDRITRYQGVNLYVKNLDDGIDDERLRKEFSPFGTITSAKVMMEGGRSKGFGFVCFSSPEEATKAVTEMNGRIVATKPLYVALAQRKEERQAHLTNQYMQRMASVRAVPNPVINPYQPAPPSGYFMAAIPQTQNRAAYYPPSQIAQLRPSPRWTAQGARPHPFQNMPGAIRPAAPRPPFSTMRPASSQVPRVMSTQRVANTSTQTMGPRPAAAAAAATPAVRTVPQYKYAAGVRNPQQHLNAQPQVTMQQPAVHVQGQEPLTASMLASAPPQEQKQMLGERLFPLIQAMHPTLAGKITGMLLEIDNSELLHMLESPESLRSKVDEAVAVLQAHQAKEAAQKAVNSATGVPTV
eIF4H inh: inhibitors of RNA binding by human eIF4H | inhibition, % at 35 µM | 290,000 compounds, 0.94% hits | eIF4H fluorescence polarization binding assay;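 also: calls also rest on retests at 20 µM and on dose response follow-up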
A3G deaminase: APOBEC3G (human) deaminase inhibition. Q9HC16. 330,000 compounds, 0.28% hits. recombinant A3G, ssDNA deamination FAM/TAMRA fluorescence. AID 493012. inhibition, % at 20 µM;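 active = inhibition of at least 40% at 20 µM, with no more than 30% in the related APOBEC3A deaminase screen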;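 also: plate controls were DMSO wells with A3G for no effect and wells lacking A3G enzyme for full effect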
MLLE-PAM2 inh: inhibitors of microRNA-mediated deadenylation, human PABP1 MLLE binding; 360,000 compounds, 0.36% hits; P11940; AID 588489; inhibition, % at 20 µM; GST-MLLE / FITC-PAM2 fluorescence polarization; in the data active = inhibition above about 35%, passing the limit was not always enough;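 also: plate controls were DMSO wells with GST-MLLE for no effect and wells lacking GST-MLLE protein for full effect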
APOBEC3A inh: human APOBEC3A DNA deaminase inhibition. P31941. recombinant A3A, FAM/TAMRA ssDNA deamination fluorescence. inhibition, % at 20 µM. 330,000 compounds, 0.41% hits. AID 493011;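 active = at least 40% inhibition at 20 µM here, with at most 30% in a related deaminase screen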;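 also: plate controls were A3A with DMSO for no effect and wells lacking A3A enzyme for full effect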
PHOSPHO1 block: blocks human PHOSPHO1 phosphatase activity; Q8TCT1; recombinant PHOSPHO1, absorbance phosphatase assay; inhibition, % at 13.3 µM; 290,000 compounds, 1.1% hits; AID 1565; in the data active = inhibition above about 60%
* hit, by the source's call; i = inactive; ? = inconclusive; / = no result given; + = active, no number. Compounds with a hit are over-represented: about 2.6% of the library has one in this group of screens. Unless noted, no rule for the calls is given here.

SMILES	PABP FP inh	eIF4H inh	A3G deaminase	MLLE-PAM2 inh	APOBEC3A inh	PHOSPHO1 block
COC1=C/C(=C/c2c(O)c(C#N)c3ccccn23)C=CC1=O	+	67.9	-1.4	-33.3	4.6	-3.1
Fc1ccc(-c2n[nH]c(=S)n2CC2CCCO2)cc1 (stereo unspecified)	i	-3.1	36.3	-6.9	-0.1	87.8*
O=C1/C(=C\c2ccco2)NC(=S)N1c1ccccc1	+	60.4	-2.6	1.4	5.7	20.0
COC(=O)CSc1nc(C)c(C)c(C)c1C(N)=O	i	1.5	-4.4	13.2	-2.5	62.2*
CCc1ccccc1NC(=S)Nn1cnnc1	i	-8.8	0.2	26.1	-0.8	61.0*
Cc1ccc(C)c(NC(=O)CS(=O)(=O)c2cccc3nsnc23)c1	i	-5.3	4.6	11.0	8.4	20.1
COC(=O)C(Cc1ccccc1)NC(=O)CNC(=O)c1sc2ccccc2c1Cl (stereo unspecified)	i	-17.7	-5.9	6.3	-1.4	20.0
CCOc1ncccc1C(=O)Nc1cc(S(=O)(=O)N2CCCCC2)ccc1OC	/	/	-9.8	-11.0	-1.7	/
COc1ccc(CNC(=S)N/N=C/c2ccncc2)cc1	i	-6.3	-4.4	12.6	-0.7	-4.5
Cc1cc2cc(CNC(=O)CCC(=O)O)ccc2n1C	i	2.8	-6.7	16.7	-2.4	-1.7
Cc1cc(N)n2nc(C)c(-c3ccccc3)c2n1	i	-1.3	/	-3.7	/	60.1*
Cc1ccc(N/C=C2/Sc3ccccc3NC2=O)cc1	+	?	-4.3	-35.5	-4.0	33.9
COc1ccc(-c2nnc(SC3CCOC3=O)n2C2CCCCC2)cc1OC (stereo unspecified)	i	-3.5	-5.0	-58.9	1.6	75.3*
O=C1c2ccccc2CC1Sc1nnc(-c2ccccn2)o1 (stereo unspecified)	i	14.3	/	-43.6	/	69.4*
COc1cccc(S(=O)(=O)NCc2ccc(C(=O)N3CCN(c4ccccc4)CC3)cc2)c1	i	-0.1	-4.6	0.7	-0.7	56.2
COc1ccc(CNC(=O)C(=O)c2cn(CC(=O)N3CCCC3)c3ccccc23)cc1	i	0.8	-7.8	-0.8	-0.3	24.0
Cn1c(=O)n(C)c2cc(S(=O)(=O)NCC(=O)O)ccc21	i	-7.6	-5.2	4.7	-2.5	10.8
CCCOc1ccc(CNC(=S)N/N=C/c2ccc([N+](=O)[O-])cc2)cc1	i	-10.7	-15.8	25.1	-3.3	80.4*
CCCCCCOC(=O)Sc1nc2ccccc2o1	i	0.5	-3.7	-87.2	-4.0	85.8*
Cc1ccc2nc(Nc3nc(C)cc(-c4ccccc4)n3)[nH]c(=O)c2c1	i	-8.2	21.6	-7.0	17.0	-45.2
CC(C)Sc1cc(Cl)nc(NC(=O)Nc2ccccc2)n1	i	-11.2	1.3	-20.0	4.7	24.2
O=C(C[n+]1cccc2ccccc21)c1ccc([N+](=O)[O-])cc1	i	7.7	-6.9	3.8	0.9	57.8
CCOC(=O)[C@H]1[C@H]2COc3ccc(Br)cc3[C@H]2N2C(=O)CN(Cc3ccc(C)cc3)C(=O)[C@@]12C	/	/	/	46.8*	/	/
Cc1cnc(C(=O)OCc2ccc(Br)cc2)cn1	i	7.3	-9.2	-6.3	2.5	45.2
O=C(NCCCCCCNC(=O)c1cncc(O)c1)c1cncc(O)c1	i	-0.5	-5.2	1.5	-2.3	38.3
SMILES	PABP FP inh	eIF4H inh	A3G deaminase	MLLE-PAM2 inh	APOBEC3A inh	PHOSPHO1 block
Cc1ccsc1CN(C)CC(=O)NCC(=O)Nc1ccc(F)cc1	/	/	-4.7	-1.3	-1.4	/
CCn1c(SCC(=O)N/N=C/C=C/c2ccco2)nnc1-c1ccccc1	i	95.3	-1.4	-12.8	10.4	2.5
CCC(C)N(C(=O)CSc1ccc(NC(C)=O)cc1)C1CCS(=O)(=O)C1 (stereo unspecified)	i	-16.4	-8.3	45.0*	0.2	-7.1
O=C(CC1C(=O)NCCN1Cc1ccccc1)NC1CCCCC1 (stereo unspecified)	/	/	/	9.5	/	/
CCCN1C(=O)SC(CC(=O)Nc2ccc(C)cc2)C1=O (stereo unspecified)	i	-3.7	-6.8	45.2*	-16.0	6.7
COC(=O)C(C)Sc1ncnc2c1nnn2-c1ccc(F)cc1 (stereo unspecified)	i	-2.5	-4.0	20.2	-3.1	15.5
CCCC(C)NC(=O)c1ccc(OCc2ccc(Cl)cc2)c(OC)c1 (stereo unspecified)	i	-4.0	/	-24.6	/	-11.7
CCOc1cc(C(=O)NCCC(=O)N2CCC3(CC2)NCCc2[nH]cnc23)cc(OCC)c1OCC	i	-2.1	-4.8	6.0	-2.3	27.3
CCOc1cc(/C=C2/NC(=O)NC2=O)cc(Br)c1OCc1ccc(C(=O)O)cc1	i	101.6	-0.6	-91.2	36.9	85.7*
Cc1cc(C)n(CCNc2nc3nonc3nc2N2CCCCC2)n1	i	8.2	-0.9	7.9	-0.2	18.3
CC(C)c1cc(=O)oc2c3c4c(cc12)CCCN4CCC3	i	14.5	0.3	-8.1	2.3	89.7*
O=C(O)CCC(=O)Nc1ccc(N2CCCCC2)c(C(=O)O)c1	i	-2.6	-5.3	3.0	-2.7	-18.9
COP(=O)(c1ccc(N(C)C)cc1)C(O)c1ccccc1 (stereo unspecified)	i	-4.1	3.1	10.7	0.8	24.2
COC(=O)c1[nH]c2ccccc2c1NC(=O)/C=C/c1ccc2c(c1)OCO2	+	-12.5	-7.2	10.4	-2.2	4.4
CC(C)C(C)(C#N)NC(=O)CSc1nc(C2CCCCC2)n(-c2ccccc2)n1 (stereo unspecified)	i	-4.3	-2.9	-15.0	0.0	6.3
N#CC(C#N)=Cc1cccn1-c1ccc(C(=O)O)cc1	i	86.8*	41.3	0.2	80.7	8.0
Cc1nc(N)sc1-c1csc(N(C)c2ccc(O)cc2)n1	+	92.5*	-1.7	-9.3	0.9	84.9*
Cc1ccc(C(=O)NCCCNCCCN(C)C)cn1	+	67.6*	25.8	-2.3	11.7	-3.0
Cc1cccc(NC(=O)CC2SC(=O)N(c3ccccc3)C2=O)c1 (stereo unspecified)	i	-15.4	0.8	30.6	-1.6	15.5
COC(=O)C1=C(C(=O)OC)SC(=C2C(=S)C(C)(C)N(C(=O)C(C)C)c3ccccc32)S1	i	-8.9	5.5	32.3	4.8	80.4*
Cc1ccc(OCCCn2ccnc2)c(Br)c1	i	32.2	-8.9	-8.4	-4.2	19.0
NNc1nc2c(Cl)ccc(Cl)c2s1	+	61.8*	0.1	8.6	0.9	1.5
Cc1cc(C)nc(N2CCCC(C(=O)Nc3ccc(F)cc3)C2)n1 (stereo unspecified)	i	2.4	-2.0	4.8	6.7	18.4
CCN(CC)Cc1c(O)c(Cl)cc2c(C)c(C)c(=O)oc12	i	-3.9	-0.7	0.8	0.6	-2.7
CCN(CC)C(=O)COC(=O)c1cc(-c2ccc(OC)cc2)nc2ccccc12	i	13.2	-2.7	-4.8	0.5	-4.4
